The source of these data is PubChem BioAssay AID2685 (National Center for Advancing Translational Sciences (NCATS), 2010).

About 2,100 (0.66%) of roughly 320,000 compounds were called active. Roughly 53% stayed inconclusive and do not appear here. The sample holds actives, similar compounds and a random draw of the others, so the mix is not that of the screen. Calls come from the whole dose curve; as a rule, active = well fitted inhibition curve with a large enough effect in the signal ratio, with a control signal flat (not every such curve was filed as active); inconclusive = small, poorly fitted or top-dose-only effect, or effect the other way, or a change in a side signal; inactive = flat fitted curve, though single readings scatter; the % refers to the signal ratio.
Potency is the fitted concentration of half-maximal effect.

The assay in a line: qHTS Assay for Lipid Storage Modulators in Drosophila S3 Cells.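 For cell number change: cells counted by Cell Tracker Red CMTPX staining in the red channel.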 For lipid storage change, negative = inhibition: % is set by controls: 0 for no effect and ±100 for the full control effect. The conditions noted are these: BODIPY lipid droplet fluorescence, 18-24 h, cells fed with added oleic acid; cell number change: measured here: cell count max response; series mostly up to 46.1 µM; lipid storage change, negative = inhibition: at the top concentration. The method in brief:
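Laser-scanning cytometry quantifies lipid droplet accumulation (500–530 nm total intensity; droplet/cell object ratio) in oleic acid-fed (400 uM added) Drosophila S3 cells treated with a concentration series. 20 uM Triacsin C defined 100% inhibition.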
For orientation: Quantitative high-throughput screening tests each substance at several concentrations.
On to `OC1(CN2CCOCC2)C2CN3CCN(C2)CC1(c1ccccc1)C3` (stereo not drawn), for which the “lipid storage change, negative = inhibition” value was 5.96% (inactive) and the cell number change is 10%.
The corresponding values for `CS(=O)(=O)N(CC(=O)N1CCCCC1)c1ccc(Cl)c(C(F)(F)F)c1` are 3.58% (inactive) and 0.64%.
For the molecule `Cc1cccc(NC(=O)c2c(C)cc(=O)oc2C)n1`, the Potency is 8.2 µM (active) and the cell number change was -10.1%.
On to `Cc1cc(NC2CCCC2)n2nc(C)c(-c3ccccc3)c2n1`, for which the “lipid storage change, negative = inhibition” value was -0.485% (inactive) and the cell number change was -2.08%.
On the same counts, the results for `C#CCOCCOCCOCCNc1nc(N2CCN(C(=O)[C@H](CCC(=O)O)n3cc(C(N)CO)nn3)CC2)nc(N2CCN(C(=O)[C@H](Cc3cc4ccccc4[nH]3)n3cc(C(N)[C@H](C)CC)nn3)CC2)n1` (stereo partly drawn) are -13% (inactive) and 10.5%.
Take `CC(NS(=O)(=O)c1ccc(OCC(=O)NCc2ccncc2)cc1)c1ccccc1` (stereo not drawn): the molecule was classed as inactive and the cell number change is 0.901%.
With `CC(C)C(c1nnnn1Cc1ccco1)N1CCC(C(N)=O)CC1` (stereo not drawn), the “lipid storage change, negative = inhibition” value was -0.139% (inactive) and the cell number change was -12.1%.
On the same counts, the results for `CCOC(=O)CSc1ccc(S(=O)(=O)N(CC)CC)cc1[N+](=O)[O-]` are 5.13% (inactive) and 15.5%.
The corresponding values for `Cc1cccc(C)c1NC(=O)C(C)N1CCCC1` (stereo not drawn) are -11.2% (inactive) and 0.595%.
`Cc1ccc2c(CC(=O)OCc3cc(=O)n4c(n3)sc3ccccc34)coc2c1`: the “lipid storage change, negative = inhibition” value is 6.89% (inactive) and the cell number change stood at -0.183%.
As for `O=C(Nc1nc(SCc2ccc(F)cc2)ns1)c1ccco1`, the “lipid storage change, negative = inhibition” value was 4.24% (inactive) and the cell number change amounted to -12.1%.
On the same counts, the results for `COc1ccc(-c2cc(C(=O)NN)[nH]n2)cc1OC` are 0.0767% (inactive) and 0.0556%.
With `O=C1NCCN1C(=O)C12CC3CC(CC(C3)C1)C2`, the “lipid storage change, negative = inhibition” value was 0.211% (inactive) and the cell number change was -1.76%.
On the same counts, the results for `CCOc1cc(S(=O)(=O)NCc2ccccc2)ccc1Br` are 13.7% (inactive) and -16.8%.
As for `Cc1ccc(NS(=O)(=O)N(C)C)cc1`, the result was inactive.
As for `COc1ccc(NC(=O)C2CCCN(S(=O)(=O)c3ccc4c(c3)oc(=O)n4C)C2)c(OC)c1` (stereo not drawn), the result was inactive and the cell number change is 13.3%.
Turning to `O=C(CNC(=O)c1ccco1)Nc1ccncc1`, the “lipid storage change, negative = inhibition” value is 23% (inactive).
For the molecule `CC(C)c1ccc(CN2C(=O)NC3(CCCCCC3)C2=O)cc1`, the Potency was 18.4 µM (active) and the cell number change stood at 2.7%.
On to `CC(C)(C)c1nc(SCC(=O)Nc2ccc3c(c2)OCCO3)c2ccccc2n1`, for which the Potency was 18.4 µM (active) and the cell number change was -25.4%.
Consider `CCSc1ccc(-c2ccco2)nn1`, for which the “lipid storage change, negative = inhibition” value is 0.907% (inactive) and the cell number change came out at 13.6%.
On the same counts, the results for `CC(=O)c1cccc(NC(=O)c2ccccc2OCc2ccc(F)cc2)c1` are -11.7% (inactive) and 17.5%.
As for `CN1C(=S)SC(N(O)C(=O)Nc2ccc(Cl)c(Cl)c2)C1(C)C` (stereo not drawn), the “lipid storage change, negative = inhibition” value is -7.63% (inactive) and the cell number change was -15%.
With `O=S(=O)(NCC(c1ccccc1)N1CCC(O)CC1)c1ccc(Cl)cc1` (stereo not drawn), the call was inactive.
Consider `CC1Cc2ccccc2N1C(=O)CNCCCN(C)C` (stereo not drawn), for which the Potency is 20.6 µM (active) and the cell number change was -0.87%.
With `O=C(CSc1ccccn1)N1CCOCC1`, the “lipid storage change, negative = inhibition” value was -6.88% (inactive) and the cell number change was determined as -9.67%.
On to `Cc1ccc(S(=O)(=O)CCC(=O)Nc2nc(-c3cccnc3)cs2)cc1`, for which the Potency was 13 µM (active) and the cell number change was -24.9%.
On to `CC(C)(C)NC(=O)C1CCC(CNS(=O)(=O)c2cccc3nsnc23)CC1` (stereo not drawn), for which the Potency was 18.4 µM (active).
As to `COc1cc2c(cc1OC)C(=O)N1[C@H]3c4cc(Cl)ccc4OC[C@@H]3[C@H](c3ccccc3)[C@]1(C)C(=O)N2`, the Potency was 2.06 µM (active) and the cell number change was found to be -5.54%.
As for `N#Cc1c(N)nc2c(c1-c1ccc(F)cc1)c(=O)nc1sccn12`, the “lipid storage change, negative = inhibition” value was 23% (inactive).
With `CC(=O)N1N=C(c2c(-c3ccccc3)c3cc(C)ccc3[nH]c2=O)CC1c1ccco1` (stereo not drawn), the outcome was inactive.
Regarding `C=CCn1c(SCC(=O)NC(=O)c2cccc([N+](=O)[O-])c2)nnc1-c1ccccc1F`, the “lipid storage change, negative = inhibition” value is -0.693% (inactive) and the cell number change is -9.47%.
On the same counts, the results for `Cc1c(N=C/C=C/c2ccccc2)cnn1C` are -0.162% (inactive) and 0.211%.
As to `O=C(NCc1ccc2c(c1)OCO2)c1nc(S(=O)(=O)Cc2ccccc2)ncc1Cl`, the molecule was classed as inactive.
In the case of `Cc1cc(C)c2nc(NC(=O)c3ccc([N+](=O)[O-])o3)sc2c1`, the “lipid storage change, negative = inhibition” value was -12.7% (inactive) and the cell number change was 8.03%.
Regarding `O=C(COC(=O)c1ccc(OC(F)F)cc1)NCCNC(=O)COC(=O)c1ccc(OC(F)F)cc1`, the “lipid storage change, negative = inhibition” value is 1.33% (inactive) and the cell number change is -4.4%.
Regarding `COc1cc(OC)cc(C(=O)Nc2ccc(C(=O)c3ccncc3)cc2)c1`, the “lipid storage change, negative = inhibition” value is -7.33% (inactive) and the cell number change turned out to be 2.59%.
The corresponding values for `Cc1cc(NC(=O)c2ccccc2F)on1` are -4.22% (inactive) and -0.938%.
On the same counts, the results for `COc1ccc(/C=N/NC(=O)CCN2CCCCC2c2cccnc2)cc1Cn1cc([N+](=O)[O-])cn1` (stereo not drawn) are -4.04% (inactive) and -16.7%.
On the same counts, the results for `CCOC(=O)c1sc2ccc(S(=O)(=O)N3CCOCC3)cc2c1N` are -16.1% (inactive) and -11.9%.
Turning to `Cc1ccc(S(=O)(=O)CC2CSc3nc(N)cc(=O)n32)cc1` (stereo not drawn), the “lipid storage change, negative = inhibition” value was -8.79% (inactive) and the cell number change is 2.18%.
Turning to `Cc1oc(/N=C/c2cccc([N+](=O)[O-])c2)c(C#N)c1C`, the Potency was 16.4 µM (active) and the cell number change was -19.3%.
Turning to `Cc1cc(C)c(OCC(O)CNC(C)(C)C)c(C)c1` (stereo not drawn), the “lipid storage change, negative = inhibition” value was -0.87% (inactive) and the cell number change was 1.51%.
Consider `CCOc1ccc(/C=C/c2nc(C#N)c(NCCCOC)o2)cc1`, for which the Potency is 18.4 µM (active) and the cell number change amounted to -10.5%.
Regarding `Cc1ccc(S(=O)(=O)N(CC(=O)O)Cc2ccco2)cc1`, the “lipid storage change, negative = inhibition” value was -18.7% (inactive) and the cell number change came out at 0.734%.
Take `COc1cccc(C(=O)COc2cccc(NC(=O)c3ccco3)c2)c1`: the “lipid storage change, negative = inhibition” value was 12.1% (inactive) and the cell number change worked out at 29%.
On the same counts, the results for `CC(=O)N1c2ccccc2NC2=C(C(=O)CCC2)C1c1ccc(F)cc1` (stereo not drawn) are 0.776% (inactive) and 1.82%.
On the same counts, the results for `O=C(NC1CCCC1)C(c1ccc(F)cc1)N(C(=O)c1csnn1)C1CC1` (stereo not drawn) are -8.24% (inactive) and -11.5%.
As to `NC(=O)CCCc1nc(-c2ccccc2Cl)no1`, the call was inactive and the cell number change is -20.4%.
Consider `N#C/C(=C\c1ccc([N+](=O)[O-])o1)c1nc2ccccc2[nH]1`, for which the Potency was 4.11 µM (active) and the cell number change was -21.1%.
Consider `COc1ccc(/C=C2\SC(=S)N(CC(=O)NC3CCS(=O)(=O)C3)C2=O)cc1` (stereo not drawn), for which the molecule was classed as inactive and the cell number change stood at 5.36%.
Regarding `COCCNCC1C(Oc2ccc(Cl)cc2)C(=O)N1c1ccccc1C` (stereo not drawn), the molecule was called inactive and the cell number change was 19.6%.
With `O=C(Nc1ccc(F)cc1)N1CCOCC1`, the Potency was 20.6 µM (active) and the cell number change is -6.86%.
Take `COc1ccc(C(=O)NC2CCCCCC2)cc1S(=O)(=O)Nc1ccc(Br)cc1`: the result was inactive and the cell number change was -11.3%.
In the case of `O=C(CCCn1c(=O)c2sccc2n(CC(=O)NCC2CCCO2)c1=O)NCc1ccco1` (stereo not drawn), the “lipid storage change, negative = inhibition” value was 8.98% (inactive) and the cell number change amounted to 3.33%.
As for `CCOC(=O)CC(=O)CSc1nc2c(sc(=S)n2-c2ccccc2)c(=O)[nH]1`, the “lipid storage change, negative = inhibition” value is -9.14% (inactive) and the cell number change was 3.4%.
The corresponding values for `CCNC(=S)NNC(=O)c1ccc(=O)n(Cc2ccccc2)c1` are 12.6% (inactive) and 8.31%.
In the case of `C=CCOc1cccc(C(=O)N2CCCC(CNS(=O)(=O)c3cccs3)C2)c1` (stereo not drawn), the “lipid storage change, negative = inhibition” value was 10.9% (inactive) and the cell number change was 11.7%.
On the same counts, the results for `Cc1cc(Cn2nc(-c3ccccc3)cc2C(=O)NCC2CC2)on1` are -21.7% (inactive) and -12.8%.
Regarding `O=C(COC(=O)COc1ccc(Nc2ccccc2)cc1)NCc1ccco1`, the result was inactive and the cell number change is 8.25%.
On to `CCCCCCC(=O)NN1CCN(C)CC1`, for which the Potency was 25.9 µM (active) and the cell number change was -18.7%.
